# Assay outcomes (PubChem)
# KDM5B inh – Primary screen for KDM5B Histone Demethylases FDH-coupled qHTS; KDM5B demethylase, FDH-coupled NADH fluorescence (FDH is formaldehyde dehydrogenase); Potency, µM (series often up to 57.7 µM), most hits filed as inhibitors; 2.6% of 220,000 active; AID 1347165, 2019; active = well fitted inhibition curve with a large enough effect; note: 0% is about no effect; nearly all actives have a fitted effect of over 70% in size
# Target sequence (Q9UGL1 whole entry, looked up): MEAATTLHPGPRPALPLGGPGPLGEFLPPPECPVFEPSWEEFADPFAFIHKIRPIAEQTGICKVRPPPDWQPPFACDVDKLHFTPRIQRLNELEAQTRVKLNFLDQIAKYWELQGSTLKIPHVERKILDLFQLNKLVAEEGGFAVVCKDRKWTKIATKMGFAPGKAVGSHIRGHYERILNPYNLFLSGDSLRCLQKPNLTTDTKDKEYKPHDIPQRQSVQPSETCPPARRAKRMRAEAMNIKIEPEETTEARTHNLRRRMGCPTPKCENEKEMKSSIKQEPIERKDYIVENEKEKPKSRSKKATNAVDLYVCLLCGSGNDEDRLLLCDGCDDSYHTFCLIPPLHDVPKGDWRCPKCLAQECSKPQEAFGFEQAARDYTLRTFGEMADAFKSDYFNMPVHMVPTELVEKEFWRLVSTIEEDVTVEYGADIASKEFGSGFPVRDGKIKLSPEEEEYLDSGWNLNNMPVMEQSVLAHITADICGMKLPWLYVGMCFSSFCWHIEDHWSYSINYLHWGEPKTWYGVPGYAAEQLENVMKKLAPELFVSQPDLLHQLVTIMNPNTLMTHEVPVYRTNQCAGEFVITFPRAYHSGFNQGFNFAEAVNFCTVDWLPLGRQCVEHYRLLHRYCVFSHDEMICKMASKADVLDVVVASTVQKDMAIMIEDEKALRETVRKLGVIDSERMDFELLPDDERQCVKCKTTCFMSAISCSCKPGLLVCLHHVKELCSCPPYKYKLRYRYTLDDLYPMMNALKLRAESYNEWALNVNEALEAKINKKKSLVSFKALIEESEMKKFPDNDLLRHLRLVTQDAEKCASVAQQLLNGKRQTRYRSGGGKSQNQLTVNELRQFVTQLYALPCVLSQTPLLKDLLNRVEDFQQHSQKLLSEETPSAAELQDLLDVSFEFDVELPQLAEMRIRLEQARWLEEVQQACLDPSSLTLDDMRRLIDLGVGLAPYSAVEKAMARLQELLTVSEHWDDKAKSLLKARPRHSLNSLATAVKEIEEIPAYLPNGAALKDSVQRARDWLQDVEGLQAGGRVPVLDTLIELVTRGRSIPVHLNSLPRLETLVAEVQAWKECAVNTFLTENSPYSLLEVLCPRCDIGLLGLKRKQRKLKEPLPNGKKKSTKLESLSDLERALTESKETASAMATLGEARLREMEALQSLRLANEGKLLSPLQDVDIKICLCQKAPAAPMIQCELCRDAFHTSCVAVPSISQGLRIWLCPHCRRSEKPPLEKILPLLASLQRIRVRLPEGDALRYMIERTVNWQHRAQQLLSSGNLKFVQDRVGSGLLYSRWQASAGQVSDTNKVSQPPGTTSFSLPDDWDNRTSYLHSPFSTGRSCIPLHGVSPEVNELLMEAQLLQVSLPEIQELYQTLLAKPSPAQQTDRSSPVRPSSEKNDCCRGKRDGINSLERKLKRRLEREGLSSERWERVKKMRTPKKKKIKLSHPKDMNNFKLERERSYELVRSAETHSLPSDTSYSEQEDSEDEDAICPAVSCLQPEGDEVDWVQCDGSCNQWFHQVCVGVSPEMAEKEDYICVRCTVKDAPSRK
#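 Compound dilutions met 200 nM (final) KDM5BΔAP for 10 min at room temperature before substrate addition. The substrate mix held 12.5 µM H3K4me3 with cofactors 25 µM α-ketoglutarate and 50 µM Fe²⁺. NADH signal gain over 30 min defined activity.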
# * marks the source's active call; other numbers are inactive results; i = inactive. This is one part of a sample in which hits are shown more often than they occur. Potency is the fitted concentration of half-maximal effect.
SMILES,KDM5B inh
O=C(NCCc1cccc2cccnc12)Nc1cccc(NC(=O)Nc2ccccc2)c1,i
CC(=O)Nc1ccc(NC(=O)c2ccc(C#CC3(O)CCCCC3)cc2)cc1,i
Cc1cnc(C2CCOCC2)n1CC1CCN(C2CCCCCC2)CC1,i
Cc1ccc(OCC(=O)O/N=C(\N)c2cccc([N+](=O)[O-])c2)cc1C,i
CCOc1ccc(S(=O)(=O)NCCc2sc3nc(-c4ccc(C)cc4)nn3c2C)cc1,i
O=C1COc2ccc(OCc3cncs3)nc2CN1Cc1ccc(F)cc1,i
O=C(NC1CC(c2nnc(CO)n2C2CC2)C1)c1csc(-c2ccccc2)n1 (stereo not given),i
Cc1noc([C@@H](C)NC(=O)c2cccs2)c1C(=O)O,i
Cc1cn2nc(C(=O)NCCc3cccs3)cc2c(N2CCCC2)n1,i
COc1ccccc1C(=O)OCc1cc(=O)n2nc(C3CC3)sc2n1,i
N#Cc1c[nH]c(C(=O)N2CCN(Cc3cn[nH]n3)CC(O)C2)c1 (stereo not given),i
Cn1cc(CCCNS(=O)(=O)c2cccc(C(=O)N3CCCC3)c2)cn1,i
N#Cc1cccc(C(=O)NC2CCN(c3cc(-c4cccs4)[nH]n3)CC2)c1,i
Cc1nc2ccccc2c(C)c1CC(=O)NCC(C)C,i
Cc1ccc(Cn2c(C3CCN(C(=O)COc4cccc(C)c4)CC3)n[nH]c2=O)cc1,i
Cc1ccc2nc(C(=O)N[C@H](c3cnn(C)c3)C3CC(O)C3)cn2c1 (stereo not given in full),32µM*
COc1ccc(OC)c(CN2CC(Oc3ccccc3C(=O)NCc3ccccc3)C2)c1,i
O=C1CC2CCCC(C1)N2C(=O)c1cc(F)ccc1Br,i
CCn1ccnc1CN(C)C(=O)c1cc(COc2ccc3c(c2)OCO3)[nH]n1,i
Cc1cccc2sc(NC(=O)CSc3cn[nH]n3)nc12,i
O=C(N/N=C/c1[nH]c2ccccc2c1Cl)c1cccc(Br)c1,i
O=c1cc(-c2cccnc2)oc2c(NCc3ccccc3)nccc12,i
CC(=O)NC(CO)C(=O)N1CCc2onc(-c3cccc4ccccc34)c2C1 (stereo not given),32µM*
COc1cccc(CNC2CCCc3nc(-c4cccnc4)ncc32)c1 (stereo not given),i
O=C(Cn1cnnn1)N1CCc2onc(-c3cccc4ccccc34)c2C1,32µM*
SMILES,KDM5B inh
COCCc1noc(-c2ccc(Cn3nc(C)cc3C)cc2)n1,i
COCCn1c(=O)c2c(n1Cc1ccccc1)CN(Cc1cccc(C)n1)CC2,35µM*
CCc1nc(CN2CCN(c3ccc(C(F)(F)F)cn3)CC2)c(C)[nH]1,i
Cc1cc(OCC(=O)OCC(=O)c2ccc(-c3ccccc3)cc2)ccc1Cl,i
Cc1ccc(Nc2ncncc2-c2nc(-c3ccccc3)no2)c(F)c1,i
COc1cc(NC(=O)N[C@H]2CO[C@H]3[C@@H]2OC[C@@H]3Nc2nccc(-c3ccc(N(C)C)cc3)n2)cc(OC)c1,i
O=C(NCc1ccncc1)c1cc(-c2cccnc2)nc2ccccc12,i
Cc1nn2c(c1-c1ccccc1C(N)=O)N(CCCc1ccccc1)CCC2,32µM*
C(=C\c1ccccc1)/CNCC1CCCO1 (stereo not given),i
Cc1cccc(OCCNC(=O)c2ccc3c(c2)NC(=O)CS3)c1,i
Cc1ccc(/C=[N+](\[O-])C2N(C)C(=S)SC2(C)C)cc1 (stereo not given),i
CCCCOc1cccc(C(=O)Nc2ccc(OCCC)c3ncccc23)c1,i
COc1cccc(NC(=O)CNC(=O)c2ccc(OC)c(OC)c2)c1,i
O=C(NC1CCN(c2cc(-c3ccc(F)cc3)[nH]n2)CC1)c1ccc(F)cc1F,i
Cc1oc(C(C)C)cc1C(=O)N1CC[C@@](O)(C2CCOCC2)[C@H](C)C1,i
Cc1cc(C(=O)NCc2cccnc2N(C)C)no1,i
COc1cccc(CCNC(=O)c2c(C)noc2-c2ccc3c(c2)OCO3)c1,14µM*
COc1ncc(-c2nccc3c(=O)cc(N(C)c4ccccc4)oc23)cn1,i
COc1ccc(CCNC(=O)c2c(C)noc2-c2ccccc2Cl)cc1OC,i
Clc1ccc(-c2nnc([C@H]3CCN(Cc4ccco4)C3)o2)cc1,i
CCc1noc(-c2ccn3c(CNC(=O)c4ccccc4C)nnc3c2)n1,i
O=C(Nc1ccc(Cl)cc1Cl)c1cnn2c1CN([S+](=O)([O-])c1cccc(C(F)(F)F)c1)CC2,i
Cn1nccc1-c1nccc2c(=O)cc(N3CCOCC3)oc12,35µM*
Cc1cccc(CN2CCCC3(CCN(c4nc5ccccc5o4)C3)C2=O)c1 (stereo not given),i
CC(C)n1cc2cc(C(=O)NCc3cnccn3)sc2c1,16µM*
SMILES,KDM5B inh
COC(=O)[C@@H]1CN(C(=O)c2ccc(N(C)C)cc2)CCN1C(C)=O,i
N#Cc1cccc(C(=O)N2CCC(n3cc(-c4nc(-c5ccccc5)no4)nn3)CC2)c1,i
CC(Nc1ccc(-c2nc(CCCc3ccccc3)no2)cn1)c1cnn(C)c1 (stereo not given),28µM*
Cc1ncsc1CCCNc1nc(-c2ccccn2)nc2c1CCNCC2,i
N#Cc1ccc(C(=O)Nc2ccc3c4c(cccc24)CC3)c(F)c1,i
Cc1nn(C(=O)CCCC(=O)N2CCC(Cc3nncn3C(C)C)CC2)c2ccccc12,i
CN1CCOc2c(C(=O)NCc3cccnc3)cc(-c3ccccc3F)cc21,25µM*
CC(C)Cn1c(S(=O)(=O)O)nc2ccccc21,i
COc1ccc(OC)c([S+](=O)([O-])c2nnn3c2nc(N2CCOCC2)c2ccccc23)c1,i
COc1ccc(N2CCN(C(=O)Nc3ccccc3Cl)CC2)cc1,i
O=C(NCC(c1ccccc1)c1c[nH]c2ccccc12)c1cccs1 (stereo not given),i
COc1ccc(-c2onc(C)c2C(=O)NCCSCc2ccco2)cc1,22µM*
Cc1cc(=O)oc2cc3occ(-c4ccccc4)c3cc12,i
COc1cc(NC2c3ccccc3C(=O)N2c2cccnc2)cc(OC)c1OC (stereo not given),i
O=C(Cn1cccc1-c1nc(-c2ccc3c(c2)OCO3)no1)NCc1ccc(Cl)cc1,i
COc1ccc(OC2CN(Cc3ccc(NC(C)=O)cc3)C2)cc1,i
O=C(NCc1ccc(F)cc1)C1CCc2nnc(-c3ccc(Cl)nc3)n21 (stereo not given),i
COCCN[C@H]1C[C@@H]2c3[nH]c4ccccc4c3C[C@@H](C(=O)OC)N2[C@H](c2ccccc2)C1,28µM*
CC(=O)N1Cc2ccccc2OC2(CCN(C(=O)NC(C)C)CC2)C1,i
CCc1nnc(CN(CC)C(=O)c2ccc3nc(-c4ccccc4)cn3c2)o1,28µM*
Cc1ccccc1C(=O)NC1CCCN(c2nc3ncccc3o2)C1 (stereo not given),i
